Consider 27 compounds from PubChem BioAssay (NCATS).

Inconclusive results are not listed. Values without a mark were called inactive. The source made the active and inactive calls. Calls follow the shape of the dose curve; as a rule, active = well fitted curve in the direction sought with a large enough effect; inconclusive = small, poorly fitted or top-dose-only effect, or another doubt; inactive = no such curve, though single readings can be large; an effect the other way counts as inactive or inconclusive.

Assay [1] can be described thus: P-glycoprotein substrates identified in KB-8-5-11 adenocarcinoma cell line, qHTS therapeutic library screen (AID 1346987). Also: nearly all actives have a fitted effect of over 65% in size. As to activity change, negative = cytotoxicity: series mostly up to about 44 µM. A digest of the protocol: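 Luminescence from CellTiter-Glo, read 5 min after addition, quantified survival of KB-8-5-11 (P-gp-overexpressing) cells exposed to compounds for 72 h. AC50 was derived from concentration-response curves.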
Assay [2] has as its system Zika virus NS2B-NS3 protease (unlinked complex). In words: Primary screen GU Rhodamine qHTS for Zika virus inhibitors: Unlinked NS2B-NS3 protease assay (AID 1347159). Also: nearly all actives have a fitted effect of over 60% in size. Also: potency is read from the fitted curve at half-maximal effect. A digest of the protocol: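 Percent inhibition came from the 15-min rise in Rhodamine110 fluorescence (1.5 microM substrate, ~15% conversion), normalized to no-inhibitor and no-enzyme wells and Hill-fitted. Unlinked protease, 25 nM, pH 8.0 Tris buffer; compounds up to 114 microM, 15-min preincubation.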

In assay [3] the test system is Zika virus NS2B-NS3 protease (linked construct). In words: Primary screen NINDS Rhodamine qHTS for Zika virus inhibitors (AID 1347160). Also: nearly all actives have a fitted effect of over 55% in size. Also: potency is read from the fitted curve at half-maximal effect. Put shortly:
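Rhodamine110-peptide cleavage (1.5 µM substrate) by 25 nM linked NS2B-NS3 enzyme at pH 8.0 (Tris, Tween 20), after 15 min RT preincubation with compounds; 15-min fluorescence change normalized to controls and Hill-fitted.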
% is scaled to controls: 0 for no effect and ±100 for the full control effect.

For the compound `COc1ccc(/C=C/C(N)=O)cc1OC`, the Potency entry in assay [1], in assay [2] and in assay [3] was “inactive” in each case.

On to `CC1(C)C(=O)CCC2(C)C1C(O)C=C1COC(=O)C12O` (stereo unspecified), for which the Potency entry in assay [1], in assay [2] and in assay [3] was “inactive” throughout.

With `C=C1CC23CC1CCC2C12OC(=O)C(C)(C(O)CC1O)C2C3C(=O)O` (stereo unspecified), the Potency entry in assay [1], in assay [2] and in assay [3] was “inactive” each time.

In the case of `O=C(O)c1ccnc(-c2cc(C(=O)NCCc3ccccc3)ccn2)c1`, the Potency entry in assay [1], in assay [2] and in assay [3] was “inactive” each time.

Turning to `CC1(C)CC[C@]2(C(=O)O)[C@H](O)C[C@]3(C)C(=CCC4[C@@]5(C)CC[C@H](O[C@@H]6OC[C@@H](O)[C@H](O)[C@H]6O)[C@@](C)(C(=O)O)C5CC[C@]43C)[C@@H]2C1` (stereo partly specified), the Potency result in assay [1], in assay [2] and in assay [3] was “inactive” each time.

In the case of `COc1cc(C2Oc3c(OC)cc(/C=C/C(=O)OC4CC(O)(C(=O)O)CC(O)C4O)cc3C2CO)ccc1O` (stereo unspecified), the Potency result in assay [1], in assay [2] and in assay [3] was “inactive” in each case.

Regarding `CCc1cc(CC[C@]2(C3CCCC3)CC(O)=C(Cc3nc4nc(C)cc(C)n4n3)C(=O)O2)cc(CC)n1`, the Potency entry in assay [1], in assay [2] and in assay [3] was “inactive” in each case.

With `CC1C(=O)OCC2=CC[N+]3([O-])CCC(OC(=O)C(C)(O)C1(C)O)C23` (stereo unspecified), the Potency result in assay [1], in assay [2] and in assay [3] was “inactive” each time.

On to `CC(C)C1(O)C=C2C(=O)CC3C(C)(C(=O)O)CCCC3(C)C2CC1` (stereo unspecified), for which the Potency entry in assay [1], in assay [2] and in assay [3] was “inactive” each time.

As for `C=C1CC[C@@H]2C(C)(C)CCC[C@@]2(C)[C@@H]1CC/C(=C/C(=O)OC)COC(C)=O`, the Potency entry in assay [1], in assay [2] and in assay [3] was “inactive” in each case.

As for `C[C@@H]1O[C@@H](O[C@H]2[C@H](OC(=O)[C@]34CCC(C)(C)C[C@H]3C3=CCC5[C@@]6(C)CC[C@H](O[C@@H]7O[C@H](CO[C@@H]8OC[C@H](O)[C@H](O)[C@H]8O[C@@H]8OC[C@@H](O)[C@H](O)[C@H]8O)[C@@H](O)[C@H](O)[C@H]7O)C(C)(C)C6CC[C@@]5(C)[C@]3(C)C[C@H]4O)O[C@H](CO)[C@@H](O)[C@@H]2O)[C@H](O[C@@H]2O[C@H](CO)[C@@H](O)[C@H](O)[C@H]2O)[C@H](O)[C@H]1O[C@@H]1OC[C@@H](O)[C@H](O[C@@H]2OC[C@@H](O)[C@H](O)[C@H]2O)[C@H]1O` (stereo partly specified), the activity change, negative = cytotoxicity in assay [1] is 9.58% [at 5.11 µM]. Also, the activity change, negative = inhibition in assay [2] is 2.96% [at 19.1 µM]. Also, the Potency entry in assay [3] was “inactive”.

As to `COc1c(C)c(OCC(O)C(C)(C)O)cc2c1CNC2=O` (stereo unspecified), the Potency entry in assay [1], in assay [2] and in assay [3] was “inactive” throughout.

Consider `CC1=C(C)C(=O)OC(C(C)C2C(O)CC3C4C5OC5C5(O)CC(OC6OC(CO)C(OC7OC(C)C(O)C(O)C7O)C(O)C6O)CC(O)C5(C)C4CCC32C)C1` (stereo unspecified), for which the Potency entry in assay [1], in assay [2] and in assay [3] was “inactive” in each case.

With `C=C(CCO)C(=O)OCC1OCC(OC(=O)C(=C)CCO[C@@H]2O[C@H](COC(=O)C(=C)CCO[C@@H]3O[C@H](CO)[C@@H](O)[C@H](O)[C@H]3O)[C@@H](O)[C@H](O)[C@H]2O)C(O)C1O` (stereo partly specified), the Potency entry in assay [1], in assay [2] and in assay [3] was “inactive” throughout.

With `CC1(C)CC[C@]2(C(=O)O)CC[C@]3(C)C(=CCC4[C@@]5(C)C[C@@H](O)[C@H](O)[C@](C)(CO)C5CC[C@]43C)[C@@H]2[C@@H]1O` (stereo partly specified), the Potency entry in assay [1], in assay [2] and in assay [3] was “inactive” in each case.

As for `CC1=CC2=C(C)C(=O)[C@](C)(O)[C@H](O)C2=CO1`, the Potency entry in assay [1], in assay [2] and in assay [3] was “inactive” in each case.

Consider `COc1ccc(-n2c(SCC#N)nc3sc4c(c3c2=O)CCCC4)cc1`, for which the Potency result in assay [1], in assay [2] and in assay [3] was “inactive” each time.

`C=C1CC[C@@]2(OC1)O[C@H]1CC3C4CC=C5C[C@@H](O[C@@H]6O[C@@H](C)[C@H](O)[C@@H](O)[C@H]6O)C[C@@H](O[C@@H]6O[C@H](C)[C@H](O)[C@H](O)[C@H]6O[C@@H]6O[C@@H](C)[C@H](O)[C@@H](O)[C@H]6O)[C@]5(C)C4CC[C@]3(C)[C@H]1[C@@H]2C` (stereo partly specified): in assay [1], the activity change, negative = cytotoxicity is 5.67% [at 9.29 µM]. Moreover, the Potency entry in assay [2] and in assay [3] was “inactive” throughout.

As to `CC1(C)CC=C(C#Cc2ccccc2)c2cc(/C=C/c3ccc(C(=O)O)cc3)ccc21`, in assay [1], the Potency result is “inactive”. The Potency in assay [2] was 6.31 µM (active); in assay [3] it was 15.8 µM (active).

In the case of `Oc1ccc2c(-c3c(-c4ccccn4)nn4c3CCC4)ccnc2c1`, the Potency entry in assay [1], in assay [2] and in assay [3] was “inactive” each time.

As for `COc1c(O)cc2c(c1O)C(=O)O[C@H](C)[C@H]2O`, the Potency result in assay [1], in assay [2] and in assay [3] was “inactive” each time.

As to `C=C1CC[C@@H]2[C@@](C)(CO[C@@H]3O[C@H](CO)[C@@H](O)[C@H](O)[C@H]3O)[C@H](O)CC[C@@]2(C)[C@@H]1CC/C(C)=C/CO[C@@H]1O[C@H](CO)[C@@H](O)[C@H](O)[C@H]1O`, the Potency result in assay [1], in assay [2] and in assay [3] was “inactive” in each case.

For the compound `C[C@H](O)C(O)(C(=O)OCc1ccccc1NC(=O)CCC(N)C(=O)O)[C@H](C)O` (stereo partly specified), the Potency result in assay [1], in assay [2] and in assay [3] was “inactive” each time.

Turning to `COc1ccc(Oc2c(Cl)cnn(C3c4ccccc4-c4ccccc43)c2=O)cc1`, the Potency entry in assay [1], in assay [2] and in assay [3] was “inactive” in each case.

For `C/C=C(/C)C(=O)OC1C2OC2C2(CO2)C2C3OC(=O)C(C)C3CCC12C` (stereo unspecified), the Potency entry in assay [1], in assay [2] and in assay [3] was “inactive” in each case.

Take `NC(=O)C(O[C@@H]1O[C@H](CO[C@@H]2O[C@H](CO)[C@@H](O)[C@H](O)[C@H]2O)[C@@H](O)[C@H](O)[C@H]1O)c1ccccc1` (stereo partly specified): the Potency entry in assay [1], in assay [2] and in assay [3] was “inactive” throughout.

Regarding `CN1CCN(C(=O)c2cc3cc(Cl)ccc3[nH]2)CC1`, the Potency result in assay [1], in assay [2] and in assay [3] was “inactive” each time.
